Assays:
[1] = target: T1, Serine/threonine-protein kinase TBK1 (Homo sapiens) (UniProt Q9UHD2); details: at 1 µM;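 also: values are mean inhibition of TBK1, screened as part of the GSK published kinase inhibitor set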
T1 sequence (whole entry): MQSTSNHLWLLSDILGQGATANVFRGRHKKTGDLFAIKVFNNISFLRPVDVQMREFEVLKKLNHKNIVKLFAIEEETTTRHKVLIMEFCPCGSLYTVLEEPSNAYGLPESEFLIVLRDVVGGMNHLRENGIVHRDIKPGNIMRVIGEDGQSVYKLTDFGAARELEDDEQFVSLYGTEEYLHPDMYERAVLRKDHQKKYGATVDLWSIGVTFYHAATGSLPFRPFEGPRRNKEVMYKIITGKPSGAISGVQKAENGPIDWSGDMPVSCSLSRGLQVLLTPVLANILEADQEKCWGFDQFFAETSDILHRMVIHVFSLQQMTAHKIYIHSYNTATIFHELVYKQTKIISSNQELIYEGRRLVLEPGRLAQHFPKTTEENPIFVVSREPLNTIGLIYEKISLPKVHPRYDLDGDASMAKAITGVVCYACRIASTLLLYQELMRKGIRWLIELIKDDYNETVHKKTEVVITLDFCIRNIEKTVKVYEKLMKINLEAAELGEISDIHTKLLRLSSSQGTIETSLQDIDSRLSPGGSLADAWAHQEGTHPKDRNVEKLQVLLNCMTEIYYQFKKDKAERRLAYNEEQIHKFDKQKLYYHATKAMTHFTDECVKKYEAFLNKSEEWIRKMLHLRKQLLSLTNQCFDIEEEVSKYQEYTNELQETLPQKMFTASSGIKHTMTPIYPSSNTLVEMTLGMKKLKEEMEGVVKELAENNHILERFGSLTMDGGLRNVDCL

[2] = target: T2, Testis-specific serine/threonine-protein kinase 1 (Homo sapiens) (UniProt Q9BXA7); details: at 0.1 µM
T2 sequence (whole entry): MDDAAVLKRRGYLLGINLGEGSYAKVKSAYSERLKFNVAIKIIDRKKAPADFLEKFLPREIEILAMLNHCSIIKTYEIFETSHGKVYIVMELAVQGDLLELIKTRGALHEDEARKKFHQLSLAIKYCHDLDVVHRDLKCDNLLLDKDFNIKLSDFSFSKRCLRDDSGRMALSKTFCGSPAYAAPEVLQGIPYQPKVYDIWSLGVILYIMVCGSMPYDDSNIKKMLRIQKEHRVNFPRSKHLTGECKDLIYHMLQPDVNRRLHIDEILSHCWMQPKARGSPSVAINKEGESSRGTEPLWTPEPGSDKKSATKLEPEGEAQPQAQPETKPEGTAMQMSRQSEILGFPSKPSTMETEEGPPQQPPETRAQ

[3] = target: T2, Testis-specific serine/threonine-protein kinase 1 (Homo sapiens); details: at 1 µM
[4] = target: T3, Testis-specific serine/threonine-protein kinase 2 (Homo sapiens) (UniProt Q96PF2); details: at 0.1 µM
T3 sequence (whole entry): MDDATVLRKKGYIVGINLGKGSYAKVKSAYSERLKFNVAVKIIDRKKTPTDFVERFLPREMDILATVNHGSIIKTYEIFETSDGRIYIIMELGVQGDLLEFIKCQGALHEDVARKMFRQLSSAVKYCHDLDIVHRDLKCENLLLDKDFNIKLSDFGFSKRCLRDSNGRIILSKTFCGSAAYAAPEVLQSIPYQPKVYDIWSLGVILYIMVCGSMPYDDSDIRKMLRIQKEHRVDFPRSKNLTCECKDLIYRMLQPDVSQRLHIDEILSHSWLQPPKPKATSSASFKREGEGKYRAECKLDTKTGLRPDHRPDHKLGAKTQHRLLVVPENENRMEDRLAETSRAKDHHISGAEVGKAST

[5] = target: T3, Testis-specific serine/threonine-protein kinase 2 (Homo sapiens); details: at 1 µM
[6] = target: Casein kinase I isoform alpha (Homo sapiens) (UniProt P48729); details: at 0.1 µM
Casein kinase I isoform alpha (Homo sapiens), sequence (P48729 2-337 limits assumed): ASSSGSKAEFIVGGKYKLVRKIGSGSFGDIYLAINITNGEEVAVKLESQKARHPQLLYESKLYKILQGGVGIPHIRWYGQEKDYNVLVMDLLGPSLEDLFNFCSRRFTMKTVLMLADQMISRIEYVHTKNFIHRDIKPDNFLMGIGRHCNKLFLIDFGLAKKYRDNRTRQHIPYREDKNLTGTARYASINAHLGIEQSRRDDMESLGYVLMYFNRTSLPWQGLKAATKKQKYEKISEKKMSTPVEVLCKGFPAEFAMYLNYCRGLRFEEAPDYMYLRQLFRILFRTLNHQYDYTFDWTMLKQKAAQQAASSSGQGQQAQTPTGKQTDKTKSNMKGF

[7] = target: Casein kinase I isoform alpha (Homo sapiens) (UniProt P48729); details: at 1 µM
[8] = target: Casein kinase I isoform gamma-1 (Homo sapiens) (UniProt Q9HCP0); details: at 0.1 µM
Casein kinase I isoform gamma-1 (Homo sapiens), sequence (Q9HCP0 whole entry, looked up, canonical isoform): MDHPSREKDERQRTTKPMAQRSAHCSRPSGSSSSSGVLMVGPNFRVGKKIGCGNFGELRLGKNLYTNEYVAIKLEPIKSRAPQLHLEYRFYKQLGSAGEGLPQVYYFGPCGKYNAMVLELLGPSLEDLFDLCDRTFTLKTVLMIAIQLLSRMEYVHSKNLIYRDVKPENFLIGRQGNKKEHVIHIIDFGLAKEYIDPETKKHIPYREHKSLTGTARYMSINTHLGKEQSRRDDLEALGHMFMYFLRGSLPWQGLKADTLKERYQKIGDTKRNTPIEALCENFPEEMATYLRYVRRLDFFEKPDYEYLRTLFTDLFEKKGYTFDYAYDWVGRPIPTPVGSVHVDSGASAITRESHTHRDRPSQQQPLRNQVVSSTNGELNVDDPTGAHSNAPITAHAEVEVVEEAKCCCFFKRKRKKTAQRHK

[9] = target: Casein kinase I isoform gamma-1 (Homo sapiens) (UniProt Q9HCP0); details: at 1 µM
[10] = target: Casein kinase I isoform gamma-2 (Homo sapiens) (UniProt P78368); details: at 0.1 µM
Casein kinase I isoform gamma-2 (Homo sapiens), sequence (P78368 whole entry, looked up, canonical isoform): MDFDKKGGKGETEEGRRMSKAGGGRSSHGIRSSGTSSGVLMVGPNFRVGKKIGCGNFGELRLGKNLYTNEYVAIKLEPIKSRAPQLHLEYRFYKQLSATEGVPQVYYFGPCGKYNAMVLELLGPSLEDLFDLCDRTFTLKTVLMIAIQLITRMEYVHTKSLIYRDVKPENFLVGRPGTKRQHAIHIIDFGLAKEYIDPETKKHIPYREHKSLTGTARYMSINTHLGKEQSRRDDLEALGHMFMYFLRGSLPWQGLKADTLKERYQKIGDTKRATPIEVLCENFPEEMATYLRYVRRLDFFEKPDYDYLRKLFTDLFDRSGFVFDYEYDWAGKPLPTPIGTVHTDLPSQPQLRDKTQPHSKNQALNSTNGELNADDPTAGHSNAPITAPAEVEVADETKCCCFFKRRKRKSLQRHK

[11] = target: Casein kinase I isoform gamma-2 (Homo sapiens) (UniProt P78368); details: at 1 µM
[12] = target: Casein kinase I isoform gamma-3 (Homo sapiens) (UniProt Q9Y6M4); details: at 0.1 µM
Casein kinase I isoform gamma-3 (Homo sapiens), sequence (Q9Y6M4 whole entry, looked up, canonical isoform): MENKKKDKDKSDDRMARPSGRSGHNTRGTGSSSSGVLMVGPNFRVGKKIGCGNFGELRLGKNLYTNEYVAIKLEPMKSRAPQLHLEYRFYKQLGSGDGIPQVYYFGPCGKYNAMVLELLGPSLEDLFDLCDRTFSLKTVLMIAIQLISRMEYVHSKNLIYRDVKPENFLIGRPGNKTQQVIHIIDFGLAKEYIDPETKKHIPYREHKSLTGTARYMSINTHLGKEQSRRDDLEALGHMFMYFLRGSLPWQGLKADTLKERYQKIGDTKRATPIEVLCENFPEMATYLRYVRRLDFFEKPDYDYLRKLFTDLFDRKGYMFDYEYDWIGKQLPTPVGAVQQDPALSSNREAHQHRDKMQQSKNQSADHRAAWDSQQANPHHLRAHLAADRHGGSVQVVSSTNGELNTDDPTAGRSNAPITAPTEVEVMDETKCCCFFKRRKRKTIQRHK

[13] = target: Casein kinase I isoform gamma-3 (Homo sapiens) (UniProt Q9Y6M4); details: at 1 µM
[14] = target: Cyclin-dependent kinase 1 (Homo sapiens) (UniProt P06493); details: at 0.1 µM
Cyclin-dependent kinase 1 (Homo sapiens), sequence (P06493 whole entry, looked up): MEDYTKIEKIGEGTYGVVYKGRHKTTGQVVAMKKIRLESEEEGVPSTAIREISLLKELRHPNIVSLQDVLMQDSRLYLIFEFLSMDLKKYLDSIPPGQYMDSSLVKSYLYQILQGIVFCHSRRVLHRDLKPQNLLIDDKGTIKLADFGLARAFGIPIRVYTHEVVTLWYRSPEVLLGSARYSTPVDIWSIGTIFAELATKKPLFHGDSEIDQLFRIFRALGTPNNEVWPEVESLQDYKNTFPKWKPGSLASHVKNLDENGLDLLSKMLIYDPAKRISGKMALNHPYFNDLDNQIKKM

[15] = target: Cyclin-dependent kinase 1 (Homo sapiens) (UniProt P06493); details: at 1 µM
[16] = target: Cyclin-dependent kinase 2 (Homo sapiens) (UniProt P24941); details: at 0.1 µM
[17] = target: Cyclin-dependent kinase 2 (Homo sapiens) (UniProt P24941); details: at 1 µM
[18] = target: Cyclin-dependent kinase 2 (Homo sapiens) (UniProt P24941); details: at 0.1 µM; remark: listed apart in the source
[19] = target: Cyclin-dependent kinase 2 (Homo sapiens) (UniProt P24941); details: at 1 µM; remark: listed apart in the source
[20] = target: CDK3/Cyclin E (Homo sapiens) (UniProt P24864+Q00526); details: at 0.1 µM;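 also: reported percentages are mean inhibition values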
CDK3/Cyclin E (Homo sapiens), sequence (P24864 whole entry, looked up): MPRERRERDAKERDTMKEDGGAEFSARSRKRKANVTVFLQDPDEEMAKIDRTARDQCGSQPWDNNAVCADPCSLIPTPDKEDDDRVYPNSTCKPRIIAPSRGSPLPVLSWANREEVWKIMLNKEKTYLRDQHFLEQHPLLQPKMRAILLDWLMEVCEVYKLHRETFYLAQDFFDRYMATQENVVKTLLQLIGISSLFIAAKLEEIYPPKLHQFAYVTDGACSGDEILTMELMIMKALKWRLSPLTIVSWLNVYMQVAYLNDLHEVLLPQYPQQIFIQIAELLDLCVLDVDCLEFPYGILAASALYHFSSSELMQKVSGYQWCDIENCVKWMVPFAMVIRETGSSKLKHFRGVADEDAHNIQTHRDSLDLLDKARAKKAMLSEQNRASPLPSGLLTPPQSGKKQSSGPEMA
CDK3/Cyclin E (Homo sapiens), sequence (Q00526 whole entry, looked up): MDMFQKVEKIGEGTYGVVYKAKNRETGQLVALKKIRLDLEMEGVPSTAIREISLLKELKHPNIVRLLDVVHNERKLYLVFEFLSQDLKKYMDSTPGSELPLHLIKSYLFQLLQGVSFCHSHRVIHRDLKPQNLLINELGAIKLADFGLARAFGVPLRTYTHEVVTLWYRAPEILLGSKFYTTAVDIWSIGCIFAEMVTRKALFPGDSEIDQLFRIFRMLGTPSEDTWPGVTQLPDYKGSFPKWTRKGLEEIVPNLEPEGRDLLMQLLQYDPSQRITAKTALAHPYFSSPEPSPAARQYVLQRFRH

Row | Structure (SMILES) | inhibition [1] [%] | inhibition [2] [%] | inhibition [3] [%] | inhibition [4] [%] | inhibition [5] [%] | inhibition [6] [%] | inhibition [7] [%] | inhibition [8] [%] | inhibition [9] [%] | inhibition [10] [%] | inhibition [11] [%] | inhibition [12] [%] | inhibition [13] [%] | inhibition [14] [%] | inhibition [15] [%] | inhibition [16] [%] | inhibition [17] [%] | inhibition [18] [%] | inhibition [19] [%] | inhibition [20] [%]
1 | COc1ccc2[nH]c3c4[nH]c5ccc(OC)cc5c4c4c(c3c2c1)C(=O)NC4=O | 53.9 | 3.96 | 11.6 | 3.41 | 4.83 | 2.15 | 5.69 | 4.82 | 4.21 | 2.32 | 3.1 | 4.06 | 5 | 0.17 | 3.22 | 1.85 | 3 | 3.64 | 4.91 | 2.31
2 | COc1ccc2c(-c3ccnc(Nc4cccc(OC(F)(F)F)c4)n3)cnn2n1 | 31.6 | 3.88 | 7 | 3.39 | 2.18 | 2.85 | 9.17 | 3.59 | 6.06 | 3.21 | 7.44 | 4.96 | 6.47 | 5.27 | 41.2 | 11.1 | 60.1 | 14.8 | 57 | 3.19
3 | N#Cc1c(NC(=O)c2ccc(F)cc2)sc2c1CCCC2 | 0.54 | 0.45 | 0.89 | 0.22 | 0.33 | -0.68 | 1.93 | 0.85 | 0.78 | 0.66 | 0.5 | 0.26 | -1.32 | -0.03 | -0.31 | 0.4 | -1.07 | 0.42 | 1.03 | 0.87
4 | Fc1ccc(-c2nn3ncccc3c2-c2ccnc(Nc3ccc4c(c3)OCCO4)n2)cc1 | 4.55 | 4.06 | 2.68 | 1.3 | 1.02 | 39.5 | 72.5 | 14.8 | 58.5 | 11.1 | 61.6 | 23.9 | 76.1 | 0.14 | 0.65 | 1.25 | 3.7 | 2.71 | 2.76 | 3.59
5 | Fc1ccc(-c2cc(-c3c[nH]nc3-c3ccccn3)ccn2)cc1 | 3.03 | 6.33 | 9.18 | 4.38 | 6.99 | 3.27 | 5.16 | 4.51 | 7.09 | 4.03 | 6.19 | 4.09 | 6.73 | 0.86 | -0.63 | 2.51 | 5.92 | 2.72 | 3.29 | 2.03
6 | Fc1ccc(-c2nn3ccccc3c2-c2ccncc2)cc1 | 0.18 | 1.12 | 1.44 | -0.56 | 0.24 | 13.7 | 58.4 | 1.48 | 8.01 | 1.65 | 7.48 | 0.7 | 15.1 | 0.74 | 1.96 | 2.05 | 2.06 | 1.19 | 2.02 | 0.78
7 | NS(=O)(=O)c1ccc(N/N=C2\C(=O)Nc3ccc4ncccc4c32)cc1 | 50.4 | 5.63 | 34.9 | 0.69 | 4.1 | 4.04 | 21.3 | 2.39 | 8.12 | 1.41 | 7.05 | 1.94 | 12.7 | 61.3 | 80.5 | 93.4 | 86.6 | 83.1 | 84.3 | 79.7
8 | CC1=C(C(=O)Nc2cc(Cl)c3[nH]ncc3c2)C(c2ccc(C(F)(F)F)cc2)CC(=O)N1 (stereo not given) | 3.48 | 3.52 | 3.9 | 2.37 | 1.37 | 1.86 | 2.49 | 2.91 | 3.25 | 2.31 | 3.61 | 1.59 | 2.92 | -0.73 | 1.81 | -0.94 | 9.38 | 2.4 | 7.57 | 2.08
9 | FC(F)(F)c1cccc(-c2nn3ncccc3c2-c2ccnc(Nc3ccc4c(c3)OCCO4)n2)c1 | 2.28 | 2.75 | 1.2 | -0.07 | -1.1 | 1.53 | 4.39 | 2.58 | 4.21 | 1.92 | 3.28 | 1.54 | 4.56 | 1.58 | 3.23 | 1.29 | 0.77 | 4.14 | 4.5 | 1.7
10 | O=C(Nc1n[nH]c2cc(-c3ccc(F)cc3)ccc12)C1CC1 | 5.39 | 3.31 | 2.06 | 2.29 | 0.97 | 2.37 | 7.14 | 2.86 | 3.21 | 2.45 | 3.16 | 1.93 | 3.02 | 0.08 | 4.52 | -0.94 | 5.81 | 2.56 | 6.81 | 2.18
